A selection: hits, their analogues and other compounds. The true share with any hit is near 6.1%.
D1 antag – antagonists of human D1 dopamine receptor. HEK293 TREx D1 cells, calcium flux, dopamine EC80; active compounds read low. activity change, negative = inhibition, % at 10 µM. 360,000 compounds, 3.2% hits; in the data active = activity change below about -30%; note: % is set by controls: 0 for no effect and ±100 for the full control effect
Target sequence (P21728 whole entry, looked up): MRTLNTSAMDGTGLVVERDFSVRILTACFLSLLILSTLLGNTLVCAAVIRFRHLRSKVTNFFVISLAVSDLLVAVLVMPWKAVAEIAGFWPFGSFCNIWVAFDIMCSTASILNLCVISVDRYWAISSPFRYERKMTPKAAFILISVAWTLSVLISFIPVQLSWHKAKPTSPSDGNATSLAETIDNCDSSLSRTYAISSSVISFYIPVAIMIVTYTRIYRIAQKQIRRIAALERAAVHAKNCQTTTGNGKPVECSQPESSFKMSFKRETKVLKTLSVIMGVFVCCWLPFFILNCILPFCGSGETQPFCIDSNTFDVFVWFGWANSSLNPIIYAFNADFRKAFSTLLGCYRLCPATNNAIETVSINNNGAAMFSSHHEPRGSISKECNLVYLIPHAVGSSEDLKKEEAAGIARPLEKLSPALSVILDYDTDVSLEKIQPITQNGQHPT
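Antagonism measured as reduced calcium response to an EC80 dopamine addition following 180 s compound pre-read; cells were inducible HEK293 Trex D1 plated overnight at 30 C, read kinetically at 1 cycle/sec.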
D3 antag – antagonists of human D3 dopamine receptor | P35462 | D3R cells, DiscoveRx beta-arrestin luminescence, antagonist mode; active compounds read low | max response, negative = inhibition, % | 360,000 compounds, 2.5% hits | AID 652054; in the data active = max response below about -50%; inconclusive = no clear call, values can overlap the other calls; note: % is set by controls: 0 for no effect and ±100 for the full control effect
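Cells expressing the human receptor were seeded at 1500 cells/well, incubated overnight at 37 degrees C in 5% CO2, then exposed to library compounds with dopamine controls for 90 minutes at 37 degrees C before luminescent detection.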
D1 agonist – activates the human D1 dopamine receptor; HEK293 T-REx D1 cells, calcium flux, agonist mode; 360,000 compounds, 1% hits; AID 504660; activation, % at 2 µM; in the data active = activation above about 30%; note: 0% is about no effect
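Tetracycline-induced HEK293 TREx D1 cells, force-coupled to calcium signalling, were dye-loaded with a no-wash calcium kit. Compound was pin-added after a 10 s baseline. Fluorescence was read kinetically at 1 cycle/s for 180 s, with calcium rises flagged as agonism.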
D1 potentiator – enhances dopamine response at the human D1 receptor; P21728; HEK293 TREx D1 cells, calcium flux, dopamine EC20 potentiation; potentiation, % at 10 µM; 360,000 compounds, 0.036% hits; AID 504651; in the data active = potentiation above about 30%; note: 0% is about no effect
DRD3 agonist – activates the human D3 dopamine receptor; 410,000 compounds, 0.58% hits; max activation, %; D3R DiscoveRx beta-arrestin cells, luminescence, 90 min; AID 652048; P35462; in the data active = max activation above about 30%; note: 0% is about no effect
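Agonist-mode cell screen: cells plated at 1500/well and incubated overnight at 37 °C, then exposed to library compounds for 90 min at 37 °C. Detection reagent was added for 30–60 min at room temperature, and luminescence was read.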
Active calls of the source: *; ? = inconclusive; / = no result shown; ! = not confirmed by another sample.

SMILES	D1 antag	D3 antag	D1 agonist	D1 potentiator	DRD3 agonist
O=[N+]([O-])c1ccc(-c2nc(-c3cccs3)c(-c3cccs3)[nH]2)cc1	-10.5	-12.9	37.8*	-1.8	-5.3
Cc1cc(NC(=O)CN(C)S(=O)(=O)c2ccc3c(c2)CCCC(=O)N3)ccc1Br	-11.3	/	8.4	-6.5	4.8
Cc1cc(NC(=O)CCc2ccc(C)o2)no1	-41.8*	-13.6	1.4	-8.8	-11.3
O=C(NCc1ccccc1)c1ccc(CSc2nc3cccnc3n2Cc2cccc(F)c2)cc1	-4.9	/	8.4	-2.5	-26.7
Cc1cc(NC(=O)Nc2cccc(Cl)c2)no1	/	-3.3	/	/	1.4
c1ccc(N2CCN(c3ncnc4c3oc3ccccc34)CC2)cc1	-18.5	90.1	6.7	1.6	35.8*
O=C(O)c1cc(O)c(O)c(O)c1	/	/	/	/	7.4
CCOc1ccccc1CNS(=O)(=O)c1ccc2c(c1)CCCN2C(C)=O	-50.2*	/	8.9	-4.7	-1.8
Cn1c(CCN2CCN(c3ccccn3)CC2)nc2cc(NC(=O)COc3ccccc3)ccc21	-17.4	-12.9	5.0	-4.9	44.0*
COc1ccc(CN2CC(C(=O)NCCc3ccccc3)CC2=O)cc1 (stereo unspecified)	22.0	-7.4	0.4	3.9	-7.0
CC1=NN(C(=O)c2ccccc2-n2cccc2)C(O)(C(F)(F)F)C1 (stereo unspecified)	-50.4*	-15.8	0.8	-6.5	-8.6
CC(C)CCOc1ccccc1Cn1c(=O)sc2ccccc21	14.0	/	34.8*	-4.0	-4.5
O=C1NCCCC1C(=O)N/N=C/c1cc([N+](=O)[O-])ccc1O (stereo unspecified)	12.7	0.0	1.0	1.2	-12.4
COc1ccc(OC)c(C2C(C(=O)Nc3nc4ccccc4s3)=C(C)NC3=C2C(=O)CCC3)c1 (stereo unspecified)	-15.7	43.9	3.7	-6.8	30.3*
COc1ccc(-c2nc(C)c(CCNC(=O)C(=O)Nc3cc(C)cc(C)c3)s2)cc1OC	10.7	/	1.3	-1.5	6.4
COc1cccc(CNC(=O)c2ccc(Cl)c(S(=O)(=O)N3CCOCC3)c2)c1	-34.1*	0.8	2.3	-10.6	1.8
COc1ccc(NC(=O)CCC(=O)N/N=C/c2ccncc2)cc1	-64.0*	11.8	1.7	-5.0	0.2
COc1cc(Br)c(/C=C/c2ccc3cccc(O)c3n2)cc1OC	-7.5	-8.3	2.1	-6.7	-5.3
Cc1cc(F)ccc1-c1cc(C(=O)Nc2ccccc2)[nH]n1	/	-84.5*	/	/	-12.0
CCOC(=O)c1cncc(C#CCOC(=O)Nc2ccc(OC(F)(F)F)cc2)c1	-33.8*	3.3	26.5	-7.9	4.1
COc1ccc(Nc2nc(NN)nc(Nc3ccc(OC)cc3)n2)cc1	-30.7*	-25.6	2.0	-2.1	-10.5
COc1c(Br)cc(Br)cc1/C=N/NC(=O)c1cccnc1	4.3	-95.7*	1.9	-8.1	-29.4
S=C(Nc1ccccc1)N1CCN(Cc2ccccc2)CC1	-1.7	-1.7	3.6	-1.3	-7.7
CC(C)(C)c1nc(CN2CCOCC2)cc(CN2CCOCC2)c1O	5.6	-70.0*	0.7	1.4	-2.6
CCOC(=O)N1CCC(NS(=O)(=O)c2ccc(C)cc2)CC1	-39.0*	20.4	6.1	-4.1	-7.2
SMILES	D1 antag	D3 antag	D1 agonist	D1 potentiator	DRD3 agonist
CCOC(=O)c1cccnc1SCC(=O)Nc1ccc(C)cc1C	-11.7	/	0.6	-1.6	3.1
CC(OCC(O)CNCC1COc2ccccc2O1)c1ccc(Cl)cc1 (stereo unspecified)	-6.2	-67.5*	26.7	-8.9	-2.6
COc1cccc(Cn2c(CNS(=O)(=O)c3ccc(C(C)(C)C)cc3)nc3cccnc32)c1	0.6	/	2.8	1.0	-6.2
CC1CCN(C(=O)CN2CCSc3ccccc32)CC1	-3.5	/	3.4	0.8	-4.7
CC(=O)c1cccc(CN2CCN(C3CCCCC3)C(CCO)C2)c1 (stereo unspecified)	-1.5	-54.3*	1.9	1.9	-7.0
Cc1ccc(NC(=O)N(Cc2c[nH]c3ccccc23)C2CCCCCC2)cc1C	15.1	/	2.2	0.3	-3.9
Cn1ccc2c(OCC(=O)NCc3ccccc3Cl)cccc2c1=O	/	/	4.0	0.8	2.9
CCOc1ccc(CN2CCN(Cc3cccc4c3OCO4)CC2CCO)cc1 (stereo unspecified)	3.1	-61.2*	2.6	-4.5	-18.7
O=C(CNC(=O)Cc1ccccc1)NCC(=O)OCc1ccc(C(=O)c2ccccc2)cc1	-62.9*	16.9	3.7	0.8	-16.8
CCOC(=O)c1c(C)[nH]c(NC(=O)NNC(=O)c2ccccc2Cl)c1C	-30.9*	41.9	1.2	-9.6	0.0
NNC(=O)c1cc(O)c(O)c(O)c1	-35.5*	-0.9	-0.8	-10.7	4.7
CCOC(=O)C1CCN(c2c(C(=O)c3ccc(C)cc3)cnc3ccc(F)cc23)CC1	5.1	/	0.2	-0.5	-1.2
CCc1ccc(Nc2cc(C(=O)NCCCN3CCOCC3)c3ccccc3n2)cc1	-26.2	1.2	50.7*	-6.5	-7.4
CCC(CO)Oc1cc(NC(=O)c2cccc([N+](=O)[O-])c2)c2ncn(C(C)C)c2c1 (stereo unspecified)	/	-20.9	/	/	0.1
COc1ccc2c(c1)OC[C@H]1[C@H]2N2C(=O)c3cc(OC)ccc3NC(=O)[C@@]2(C)[C@H]1c1ccccc1	0.6	-52.4*	7.9	6.6	-2.7
Cc1ccc(CN2CCc3nc(N4CCN(C)CC4)ncc3C2)s1	-8.3	/	5.0	-1.0	-19.2
C#CCOCCOCCOCCNc1nc(N2CCN(C(=O)CCCCCCCCCCNC(=O)Cn3cc(C[C@@H](C)O)nn3)CC2)nc(N2CCN(C(=O)CCCCCCCCCCNC(=O)[C@@H]([C@H](C)CC)n3cc(CCCCCN)nn3)CC2)n1	15.8	-25.1	1.2	-1.6	-33.2
CCNC1=C(Cl)C(=O)c2ccccc2C1=O	-35.9*	?	7.4	-3.2	2.9
Cc1ccc(-c2nc3sc4c(N)ncnc4c3c3c2CCCC3)cc1	-60.6*	-22.8	3.1	-21.1	9.5
CCOC(=O)C1(C)/C(=N/Nc2cccc(Cl)c2)C(=O)C(=O)N1c1ccccc1 (stereo unspecified)	-0.6	-75.0*	1.1	-0.6	-7.2
Cn1c(C(=O)Nc2cccc(Cl)c2)cc2c(=O)n(C)c3ccccc3c21	6.6	/	-0.6	1.3	7.6
Cc1nn(C)c2c1c(C(F)(F)F)cc(=O)n2C(C)C(=O)N1CCN(c2ccccc2)CC1 (stereo unspecified)	-9.1	/	1.3	-5.3	-16.6
Cc1ccc(/C=C/c2nc3ccccc3c(=O)[nH]2)cc1	-39.6*	-16.4	2.3	-4.3	-5.1
Cc1ccc(C)c(NC(=O)CCc2ccc(C)o2)c1	-1.0	-10.0	1.6	-5.2	-0.3
COc1ccc([C@]23Cc4ccccc4C(O2)c2c(cc(-c4ccccc4)oc2=O)O3)cc1	-21.3	/	1.0	-3.0	/
CCOC(=O)N1CCC(NC(=O)c2cc(C)c3c(C)nn(-c4ccccc4)c3n2)CC1	21.3	3.3	0.8	-0.1	45.6*

From PubChem
